About 2,000 (36%) of roughly 5,500 compounds were called active. Not shown: some 18% with an inconclusive outcome. Cut-off read from the data, not from the text of the source: active = normalized growth mostly below about 0.91 (no sharp cut-off); inconclusive = no clear call, values can overlap the other calls; inactive = mostly above about 0.92. This is one part of the list.
Test: chemical genetic growth profiling, strain panel (AID 1159580);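 note: tested at 20 µM; growth read once vehicle control cultures reached saturation at 30 °C; 1 = growth at the plate median or of vehicle wells; lower values mean less growth of the strain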
Conditions: growth OD

Measured: normalized growth

CC(=O)Oc1cccc2c1C(=O)c1c(OC(C)=O)cc(C(=O)O)cc1C2=O
inactive: S. cerevisiae deletion strains, locus YJR075W, strain HOC1, hits give low values 0.994 | S. cerevisiae deletion strains, locus YKL009W, strain mrt4, hits give low values 0.986 | S. cerevisiae deletion strains, locus YKL068W, hits give low values 0.993 | S. cerevisiae deletion strains, locus YKL085W, strain MDH1 (second series), hits give low values 1 | S. cerevisiae deletion strains, locus YKL085W, strain MDH1, hits give low values 1 | S. cerevisiae deletion strains, locus YKL190W, strain CNB1, hits give low values 0.986 | S. cerevisiae deletion strains, locus YKR091W, strain srl3, hits give low values 0.944 | S. cerevisiae deletion strains, locus YLL041C, strain sdh2, hits give low values 0.954 | S. cerevisiae deletion strains, locus YLR039C, strain RIC1, hits give low values 1.02 | S. cerevisiae deletion strains, locus YLR058C, strain SHM2, hits give low values 1 | S. cerevisiae deletion strains, locus YLR113W, strain HOG1, hits give low values 1 | S. cerevisiae deletion strains, locus YLR262C, strain YPT6 (second series), hits give low values 0.891 | S. cerevisiae deletion strains, locus YLR262C, strain YPT6, hits give low values 1.05 | S. cerevisiae deletion strains, locus YLR320W, strain mms22, hits give low values 0.908 | S. cerevisiae deletion strains, locus YLR330W, strain CHS5, hits give low values 1.01 | S. cerevisiae deletion strains, locus YLR342W, strain FKS1 (second series), hits give low values 1.05 | S. cerevisiae deletion strains, locus YLR357W, strain rsc2, hits give low values 0.859 | S. cerevisiae deletion strains, locus YLR370C, strain arc18, hits give low values 0.917 | S. cerevisiae deletion strains, locus YLR384C, strain iki3, hits give low values 0.954 | S. cerevisiae deletion strains, locus YML016C, strain PPZ1, hits give low values 1.01 | S. cerevisiae deletion strains, locus YML120C, strain ndi1, hits give low values 0.943 | S. cerevisiae deletion strains, locus YMR125W, strain sto1, hits give low values 0.94 | S. cerevisiae deletion strains, locus YMR129W, hits give low values 0.947 | S. cerevisiae deletion strains, locus YMR205C, strain PFK2, hits give low values 0.948 | S. cerevisiae deletion strains, locus YMR231W, strain pep5, hits give low values 0.942 | S. cerevisiae deletion strains, locus YMR263W, strain SAP30, hits give low values 1 | S. cerevisiae deletion strains, locus YMR307W, strain GAS1, hits give low values 1.18 | S. cerevisiae deletion strains, locus YNL067W, strain RPL9B, hits give low values 1.01 | S. cerevisiae deletion strains, locus YNL128W, strain TEP1, hits give low values 0.993 | S. cerevisiae deletion strains, locus YNL153C, strain GIM3, hits give low values 1.01 | S. cerevisiae deletion strains, locus YNL183C, strain NPR1, hits give low values 0.896 | S. cerevisiae deletion strains, locus YNL209W, strain ssb2, hits give low values 0.93 | S. cerevisiae deletion strains, locus YNL233W, strain BNI4, hits give low values 1.02 | S. cerevisiae deletion strains, locus YNL248C, strain rpa49, hits give low values 0.948 | S. cerevisiae deletion strains, locus YNL250W, strain rad50, hits give low values 0.992 | S. cerevisiae deletion strains, locus YNL271C, strain bni1, hits give low values 0.997 | S. cerevisiae deletion strains, locus YNL298W, strain CLA4, hits give low values 0.995 | S. cerevisiae deletion strains, locus YNL322C, strain KRE1, hits give low values 1 | S. cerevisiae deletion strains, locus YNR049C, strain mso1, hits give low values 0.956 | S. cerevisiae deletion strains, locus YOL006C, strain TOP1, hits give low values 1.02 | S. cerevisiae deletion strains, locus YOR001W, strain rrp6, hits give low values 0.952 | S. cerevisiae deletion strains, locus YOR061W, strain CKA2, hits give low values 0.996 | S. cerevisiae deletion strains, locus YOR069W, strain VPS5, hits give low values 1 | S. cerevisiae deletion strains, locus YOR070C, strain gyp1, hits give low values 0.932 | S. cerevisiae deletion strains, locus YOR080W, strain dia2, hits give low values 0.938 | S. cerevisiae deletion strains, locus YOR083W, strain WHI5, hits give low values 0.918 | S. cerevisiae deletion strains, locus YOR106W, strain vam3, hits give low values 0.905 | S. cerevisiae deletion strains, locus YOR184W, strain ser1, hits give low values 1.02 | S. cerevisiae deletion strains, locus YOR231W, strain MKK1, hits give low values 0.95 | S. cerevisiae deletion strains, locus YOR270C, strain vph1, hits give low values 0.925 | S. cerevisiae deletion strains, locus YOR290C, strain snf2, hits give low values 0.927 | S. cerevisiae deletion strains, locus YPL055C, strain LGE1, hits give low values 1.01 | S. cerevisiae deletion strains, locus YPL078C, strain atp4, hits give low values 0.899 | S. cerevisiae deletion strains, locus YPL106C, strain sse1, hits give low values 0.989 | S. cerevisiae deletion strains, locus YPL241C, strain CIN2, hits give low values 1.05 | S. cerevisiae deletion strains, locus YPL256C, strain CLN2, hits give low values 0.955 | S. cerevisiae deletion strains, locus YPR141C, strain kar3, hits give low values 0.997 | S. cerevisiae strains, strain wild type, hits give low values 0.998
active: S. cerevisiae deletion strains, locus YKL160W, strain elf1, hits give low values 0.901 | S. cerevisiae deletion strains, locus YKR001C, strain vps1, hits give low values 0.174 | S. cerevisiae deletion strains, locus YKR026C, strain gcn3, hits give low values 0.908 | S. cerevisiae deletion strains, locus YLL001W, strain dnm1, hits give low values 0.901 | S. cerevisiae deletion strains, locus YLL026W, hits give low values 0.917 | S. cerevisiae deletion strains, locus YLR027C, strain aat2, hits give low values 0.92 | S. cerevisiae deletion strains, locus YLR102C, strain apc9, hits give low values 0.589 | S. cerevisiae deletion strains, locus YLR221C, strain rsa3, hits give low values 0.898 | S. cerevisiae deletion strains, locus YLR258W, strain gsy2, hits give low values 0.909 | S. cerevisiae deletion strains, locus YLR268W, strain sec22, hits give low values 0.39 | S. cerevisiae deletion strains, locus YLR342W, strain FKS1, hits give low values 0.891 | S. cerevisiae deletion strains, locus YLR371W, strain rom2, hits give low values 0.433 | S. cerevisiae deletion strains, locus YLR418C, strain cdc73, hits give low values 0.28 | S. cerevisiae deletion strains, locus YML032C, strain rad52, hits give low values 0.392 | S. cerevisiae deletion strains, locus YML124C, strain tub3, hits give low values 0.537 | S. cerevisiae deletion strains, locus YMR058W, strain fet3, hits give low values 0.806 | S. cerevisiae deletion strains, locus YMR078C, strain ctf18, hits give low values 0.826 | S. cerevisiae deletion strains, locus YMR223W, strain ubp8, hits give low values 0.301 | S. cerevisiae deletion strains, locus YNL071W, strain lat1, hits give low values 0.901 | S. cerevisiae deletion strains, locus YNL307C, strain MCK1, hits give low values 0.221 | S. cerevisiae deletion strains, locus YNL322C, strain KRE1 (second series), hits give low values 0.887 | S. cerevisiae deletion strains, locus YNR052C, strain pop2, hits give low values 0.135 | S. cerevisiae deletion strains, locus YOL012C, strain htz1 2.42 [resistant] | S. cerevisiae deletion strains, locus YOL147C, strain pex11, hits give low values 0.433 | S. cerevisiae deletion strains, locus YOR136W, strain idh2, hits give low values 0.498 | S. cerevisiae deletion strains, locus YOR144C, strain elg1, hits give low values 0.609 | S. cerevisiae deletion strains, locus YOR265W, strain rbl2, hits give low values 0.918 | S. cerevisiae deletion strains, locus YOR316C, strain cot1, hits give low values 0.433 | S. cerevisiae deletion strains, locus YPL051W, strain arl3, hits give low values 0.867 | S. cerevisiae deletion strains, locus YPL240C, strain hsp82, hits give low values 0.909 | S. cerevisiae deletion strains, locus YPR119W, strain clb2, hits give low values 0.63 | S. cerevisiae deletion strains, locus YPR163C, strain tif3, hits give low values 0.359 | S. cerevisiae deletion strains, locus YPR167C, strain met16, hits give low values 0.309 | S. cerevisiae deletion strains, strain wtn01, hits give low values 0.22
